Assay results as given in PubChem BioAssay (Tox21).
Inconclusive results are not listed. Values without a mark were called inactive. Active and inactive are the calls of the source. The call rests on the fitted dose curve; in most records, active means well fitted activation curve with a large enough effect in the signal ratio in the repeat runs (not every such curve was filed as active); inconclusive means weak or mixed curves; inactive means flat fitted curve, though single readings scatter; the % refers to the signal ratio.

Test: qHTS assay to identify small molecule agonists of H2AX (AID 1224845)
Conditions: CHO-K1 phospho-H2AX Ser139 HTRF, 3 h; series mostly up to 154 µM; activation (H2AX phosphorylation): at the top concentration
Excerpt: National Center for Advancing Translational Sciences [NCATS]
NIH Chemical Genomics Center [NCGC]
U.S. Environmental Protection Agency [EPA]
National Institutes of Environmental Health Sciences [NIEHS]
National Toxicology Program [NTP]
U.S. Food and Drug Administration [FDA]
HTRF phospho-H2AX (Ser139) assay (Cisbio Bioassays, US) enables the quantitative detection of the histone variant H2AX when phosphorylated on serine 139. When double-stranded DNA breaks, either by ionizing radiation or endogenous physiological processes, H2AX becomes phosphorylated at Ser139. This phospho-Ser139 serves as a sensitive biomarker for the detection of such breaks, localizing the site of DNA repair. So, HTRF phospho-H2AX Ser139 is a pertinent assay to study genome stability, the cell cycle, DNA repair, and it serves as a biomarker for cancer, and to understand aging. Wild type CHO-K1 cells were used to identify the inducers of Phospho-H2AX Ser 139 from the Tox21 10K compound collections.
Tox21 Assay Protocol Summary:
The CHO-K1 cells suspended in culture medium containing 10% FBS were dispensed at 1000 cells/ 3 ul/well in 1536-well white wall/solid bottom plates (Greiner Bio-One North America, NC) using a Multidrop Combi (Thermo Fisher Scientific Inc., Waltham, MA). After the assay plates were incubated at 37C overnight, 23 nl of compounds at 15 concentrations (from 5-48 columns) or positive control (from 1 to 4 columns) were transferred to the assay plates using a Pintool station (Wako, San Diego, CA) into each well resulting in a final DMSO concentration of 0.76%. After 3hr incubation at 37C, 1 uL/well Supplemented Lysis buffer (diluted 100 fold blocking reagent in lysis buffer) (HTRF Phospho-H2A.X (S139) Assay kit from Cisbio US Inc., Bedford, MA) was added using a Flying Reagent Dispenser (FRD) (Aurora Discovery, CA). After 10sec spin at 1000 rpm in a plate centrifuge, the assay plates were incubated at room temperature for 30 min. Then followed by the addition of 1 uL/well detection buffer (containing a mixture of two antibodies, one labeled with cryptate, Anti pH2AX (S139)-K and another labeled with d2, Anti H2AX-d2) using FRD. After incubation at room temperature for 24 hr, the time resolved fluorescence at excitation 320 nm and emissions at 665 nm and 620 nm was measured using an Envision plate reader (PerkinElmer, Waltham, MA).
On the % scale 0 is the no-effect control and ±100 the full control effect.

SMILES	outcome	activation (H2AX phosphorylation)
CC1=CCC(C(C)(C)O)CC1 (stereo not given)	inactive	–
CCCCC(CC)COP(=O)(OCC(CC)CCCC)OCC(CC)CCCC (stereo not given)	inactive	–
CCCC(=O)O	inactive	–
O=C(c1ccccc1)c1ccccc1O	inactive	–
c1ccncc1	inactive	–
CN(C)c1nc(N(C)C)nc(N(C)C)n1	inactive	–
COc1ccc(C(=O)CC(=O)c2ccc(C(C)(C)C)cc2)cc1	–	1.09%
c1cc(-c2ccncc2)ccn1	inactive	–
CCCCCCCCCCCO	inactive	–
c1ccc(Nc2ccccc2)cc1	–	1.18%
C=C(C)C1CC=C(C)CC1 (stereo not given)	inactive	–
CC(=O)O[C@]1(C(C)=O)CC[C@H]2[C@@H]3C=C(Cl)C4=CC(=O)[C@@H]5C[C@@H]5[C@]4(C)[C@H]3CC[C@@]21C	inactive	–
Cc1c(OCC(F)(F)F)ccnc1CS(=O)c1nc2ccccc2[nH]1 (stereo not given)	inactive	–
CC(C)OB(OC(C)C)OC(C)C	inactive	–
O=C(Nc1ccc([N+](=O)[O-])cc1Cl)c1cc(Cl)ccc1O	inactive	–
Cc1ncc[nH]1	inactive	–
CC(=O)c1ccccn1	inactive	–
CC(CCC(=O)O)(c1ccc(O)cc1)c1ccc(O)cc1	inactive	–
COc1cc([C@@H]2c3cc4c(cc3[C@H](O)[C@H]3COC(=O)[C@H]23)OCO4)cc(OC)c1OC	inactive	–
Nc1ncnc2nc[nH]c12	inactive	–

SMILES	outcome	activation (H2AX phosphorylation)
O=c1oc(=O)c2cc3c(=O)oc(=O)c3cc12	inactive	–
O=C(c1ccc(OCCN2CCCCC2)cc1)c1c(-c2ccc(O)cc2)sc2cc(O)ccc12	inactive	–
C/C=C/C(=O)O	inactive	–
CN1C(C(=O)Nc2ccccn2)=C(O)c2ccccc2S1(=O)=O	inactive	–
COC(=O)CCC(=O)OC	inactive	–
CC(C)=CCCC(C)CCO (stereo not given)	inactive	–
O=C(OCc1ccccc1)c1ccccc1O	–	4.65%
CC(C)OC=O	–	-1.97%
COC(C)COC(C)COC(C)CO (stereo not given)	inactive	–
OCCO	inactive	–
CCCCOCCOCCOCCO	inactive	–
CCCCC(CC)COCC1CO1 (stereo not given)	inactive	–
CCOCCOCCO	inactive	–
COc1ccc(OC)c(C(O)CNC(=O)CN)c1 (stereo not given)	inactive	–
CCCCOCCOCCO	inactive	–
O=C(O)c1ccccc1Nc1cccc(C(F)(F)F)c1	inactive	–
Nc1ncn([C@@H]2O[C@H](CO)[C@@H](O)[C@H]2O)c(=O)n1	inactive	–
O=CCc1ccccc1	inactive	–
CC(C)Oc1ccc2c(=O)c(-c3ccccc3)coc2c1	inactive	–
O=C(Nc1ccc(Cl)cc1)Nc1ccc(Cl)c(Cl)c1	inactive	–
